Rows were chosen to be rich in hits. Some 19% of all compounds tested hit in one or more screens of this group.
IL1B secr inh: inflammasome signaling inhibition, IL-1 beta readout; THP-1 LPS/ATP IL-1B secretion, AlphaLISA, 16 h; active compounds read low; activity change, % at 57.5 µM; AID 743279; 4.7% of 360,000 active; in the data active means activity change below about -50%; inconclusive means mostly about -30% to -49%; further: on the % scale 0 is the no-effect control and ±100 the full control effect
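THP-1 cells pretreated 1 hr with compounds (up to 57.5 uM final), then stimulated with LPS (250 ng/mL final) plus ATP (1.25 mM final); secreted IL-1B measured by AlphaLISA after 16 hr, decreased signal indicating inhibition.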
DT40 TDP1 CPT: DT40-hTDP1 cell growth loss with CPT | Potency, µM (series often up to 46.2 µM), for the others: at the highest dose activity change, negative = growth inhibition, hits mostly inhibitors | chicken DT40 Tdp1-/-;hTDP1 cells + 20 nM CPT, ATP luminescence, 48 h | 12% of 420,000 active | AID 686979; further: potency means the concentration at half of the fitted maximal effect; on the % scale 0 is the no-effect control and ±100 the full control effect; nearly all actives have a fitted effect of over 55% in size
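Chicken DT40 Tdp1-/- cells complemented with human TDP1, 400 cells/well, exposed to compounds plus 20 nM camptothecin for at least 48 h at 37 C; viability read as ATP content by CellTiter-Glo luminescence.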
HepG2 viability: kills HepG2 cells in TGF-b inhibitor counter-screen | 0.76% of 410,000 active | HepG2 CAGA-GFP viability, ATP luminescence, 18 h | Potency, µM (doses to about 46.1 µM), without a hit: top-dose activity change, negative = cytotoxicity, most hits filed as cytotoxic; further: potency means the concentration at half of the fitted maximal effect
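CellTiter-Glo luminescence gave cytotoxicity after 18 hours at 37 degrees C. The cells were HepG2 CAGA-GFP in 1% FBS DMEM, stimulated with 500 pg/mL TGF-beta after compound addition. %Activity was normalised to no-cell wells (complete cell-killing) and DMSO (no toxicity), and curves were fitted and classified.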
TGFb inhibitor: inhibitors of TGF-b signaling; 1.2% of 410,000 active; HepG2 CAGA-GFP TGF-b/SMAD3 reporter, GFP fluorescence, 18 h; TGF-beta stimulated, 500 pg/mL final; Potency, µM (doses to about 46.1 µM), inactives show at the top dose activity, negative = inhibition, hits mostly inhibitors; further: potency means the concentration at half of the fitted maximal effect; on the % scale 0 is the no-effect control and ±100 the full control effect; nearly all actives have a fitted effect of over 65% in size
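HEPG2 CAGA-GFP reporter cells (1000/well, DMEM with 1% FBS) received compounds, then recombinant TGF-beta at 500 pg/mL final for 18 hours at 37 degrees C. Per-cell GFP summed per well was normalised to unstimulated and stimulated DMSO controls before curve fitting.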
TDP1 cell noCPT: qHTS for Inhibitors of human tyrosyl-DNA phosphodiesterase 1 (TDP1): qHTS in cells in absence of CPT; DT40 Tdp1-/- hTDP1 cells, no CPT, ATP luminescence, 48 h; Potency, µM (top dose mostly 46.2 µM), without a hit: at the top dose activity change, negative = growth inhibition, hits mostly inhibitors; 15% of 420,000 active; AID 686978, 2013; further: potency means the concentration at half of the fitted maximal effect; on the % scale 0 is the no-effect control and ±100 the full control effect; nearly all actives have a fitted effect of over 55% in size
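DT40 Tdp1-/-;hTDP1 cells, no CPT (DMSO vehicle only), 400 cells/well; compounds pin-transferred; ≥48 hr, 37 °C; CellTiter-Glo 30 min RT dark, luminescence read.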
TDP1 block: inhibitors of human tyrosyl-DNA phosphodiesterase TDP1 | AID 485290 | Potency, µM (doses to about 130 µM), without a hit: top-dose activity change, negative = inhibition, most hits filed as inhibitors | recombinant TDP1, AlphaScreen DNA substrate cleavage | 0.28% of 350,000 active; further: potency means the concentration at half of the fitted maximal effect; on the % scale 0 is the no-effect control and ±100 the full control effect; nearly all actives have a fitted effect of over 40% in size
Target sequence (Q9NUW8 whole entry, looked up): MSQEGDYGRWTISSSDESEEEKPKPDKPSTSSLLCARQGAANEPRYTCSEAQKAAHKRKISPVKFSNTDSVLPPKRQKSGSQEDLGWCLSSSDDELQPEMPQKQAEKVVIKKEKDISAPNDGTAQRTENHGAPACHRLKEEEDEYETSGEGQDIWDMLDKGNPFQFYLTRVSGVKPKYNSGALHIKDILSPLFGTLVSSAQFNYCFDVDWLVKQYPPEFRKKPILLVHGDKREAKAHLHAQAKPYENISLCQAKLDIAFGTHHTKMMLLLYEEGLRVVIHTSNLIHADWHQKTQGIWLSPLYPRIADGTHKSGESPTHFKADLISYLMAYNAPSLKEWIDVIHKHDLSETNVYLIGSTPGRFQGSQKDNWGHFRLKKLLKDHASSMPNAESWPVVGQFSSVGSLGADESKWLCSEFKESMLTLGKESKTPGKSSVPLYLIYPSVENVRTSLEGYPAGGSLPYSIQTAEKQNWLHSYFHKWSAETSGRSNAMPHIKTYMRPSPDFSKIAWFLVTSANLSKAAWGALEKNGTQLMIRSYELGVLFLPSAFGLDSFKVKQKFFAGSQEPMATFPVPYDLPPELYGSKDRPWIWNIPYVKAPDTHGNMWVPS
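Compounds were preincubated with Tdp1 (1 nM final) for 15 min at room temperature before substrate (15 nM final) started a 5 min reaction; beads (10 ug/ml final) were then added for 10 min before AlphaScreen detection.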
* = called active by the depositor; ? = inconclusive; . = no result shown; [ ] = dose if it differs, or a comment. Unless noted, the call rests on the fitted dose curve; in most records, active means well fitted curve in the direction sought with a large enough effect; inconclusive means small, poorly fitted or top-dose-only effect, or another doubt; inactive means no such curve, though single readings can be large; an effect the other way counts as inactive or inconclusive.

SMILES	IL1B secr inh	DT40 TDP1 CPT	HepG2 viability	TGFb inhibitor	TDP1 cell noCPT	TDP1 block
COc1ccccc1Nc1nc(-c2cccnc2)cs1	-95*	?	-8%	10%	?	.
CCC(=O)Nc1ccc2c(c1)nc(CCNC(=O)c1ccco1)n2C	-6	0%	-15%	-4%	0%	8%
Cc1ccc(CN2CCCN(CC(=O)Nc3ccc(C)cc3C)S2(=O)=O)cc1	.	?	2%	?	15µM*	3%
CC1CCCN(CCC(=O)c2ccccc2)C1 (centres undefined)	6	4.6µM*	-2%	0%	10µM*	.
COc1cc(CNC(=O)c2cnn(-c3ncc4c(n3)-c3ccccc3CC4)c2C)cc(OC)c1OC	.	-2%[9.04 µM]	.	.	-17%	.
COCc1c(C(=O)N2CCN(C3CCCCC3)CC2)cnn1-c1ncc(C)c(-c2cccs2)n1	.	2%[9.04 µM]	.	.	-5%	.
Clc1cccc(-c2cc3nc4c(c(N5CCNCC5)n3n2)CCCC4)c1	.	.	.	.	.	-5%
CCOc1ccc(C(=O)Nc2ccc(OCc3cc(=O)n4cccc(C)c4n3)cc2)cc1	.	8%	-4%	-1%	14%	-3%
C[C@H](CO)N1C[C@H](C)[C@@H](CN(C)C(=O)Nc2ccc(C(F)(F)F)cc2)Oc2c(NC(=O)Nc3ccc(C(F)(F)F)cc3)cccc2C1=O	-7	9.2µM*	-114%	14µM*	7.3µM*	1%
c1ccc(CC2CCN(c3ncnc4sccc34)CC2)cc1	-51*	5.2µM*	-36%	?	2.6µM*	5%
O=C(Nc1cccc(-c2csc(-c3ccccc3)n2)c1)c1cccs1	-63*	18µM*	-42%	?	16µM*	-1%
CCCc1ccc(C2Sc3ccccc3NC3=C2C(=O)c2ccccc23)cc1 (centres undefined)	.	?	-39%	?	15µM*	.
O=C(Sc1ccc(Cl)cc1)c1cccc(Cn2cc(C(F)(F)F)ccc2=O)c1	20	18µM*	0%	5%	16µM*	0%
CCOC(=O)C1=C(C)C(c2ccc(OC)cc2)NC(=O)N1 (centres undefined)	8	2%	-3%	0%	-15%	0%
N=c1oc2cc(O)ccc2cc1C(=O)Nc1ccc(F)cc1	-56*	?	0%	0%	?	.
COc1ccc(NC(=O)c2cncc(Br)c2)cc1S(=O)(=O)N1CCCCC1	-11	?	2%	-19%	21µM*	1%
CCCCOc1cccc(C(=O)N(Cc2ccc(C)o2)c2ccccn2)c1	.	15µM*	-25%	?	9.2µM*	5%
CC(C)N(C(=O)[C@H]1C[C@H](CC(=O)NCc2ccco2)C(=O)N2CCc3c([nH]c4ccc(Cl)cc34)[C@]12C)C(C)C	-2	?	-28%	11µM*	?	2%[56.1 µM]
CCCCOc1ccc(C(=O)Nc2ccc(SC(F)F)cc2)cc1OC	-15	-21%	-6%	-5%	?	2%
O=C(Nc1cccc(-c2cnc3ccccc3n2)c1)c1ccco1	12	?	-3%	?	16µM*	5%
COc1cc(O)c(C(CC(=O)N2CCN(c3ccccc3)CC2)c2cc(OC)c(OC)c(OC)c2)c(OC)c1 (centres undefined)	-6	?	-13%	1%	?	17%
Cn1c(SCc2nc(-c3ccc(Cl)cc3)no2)nnc1-c1cccs1	?	?	-6%	10%	16µM*	-1%
O=C(NCCCCNC(=O)c1cccnc1Cl)c1cccnc1Cl	9	10%	16%	12%	18%	-1%
CCc1nc(N(CC)CC)c2oc3ccccc3c2n1	18	-28%	-22%	10%	-24%	0%
CC(C)Cc1nc2cc(NS(=O)(=O)N(C)C)cc(C(=O)N3CCOc4ccccc4C3)c2n1C	.	-2%[9.04 µM]	.	.	-15%	.
SMILES	IL1B secr inh	DT40 TDP1 CPT	HepG2 viability	TGFb inhibitor	TDP1 cell noCPT	TDP1 block
Cc1ccc(NC(=O)c2cnc(SCC(=O)N3CCCc4ccccc43)n(C)c2=O)cc1	.	?	-11%	-4%	-15%	0%
Cc1nc2ccccc2c(=O)n1/N=C/c1cn(-c2ccccc2)nc1-c1cccs1	1	?	-25%	-1%	21µM*	0%
CCOC(=O)C1CCN(S(=O)(=O)c2cccc(-c3cn4cc(Cl)ccc4n3)c2)CC1	-1	-20%	7%	10%	?	1%
CCN(CC)CCn1c(SCC(=O)Nc2ccc3c(c2)CCC3)nc2ccccc2c1=O	?	?	-58%	?	2.3µM*	1%[56.1 µM]
O=c1cc(S(=O)(=O)Cc2ccccc2)[nH]c(=O)[nH]1	-6	0%	5%	-14%	7%	.
CC(=O)N1CCc2cc(S(=O)(=O)N3c4ccccc4CC3C)ccc21 (centres undefined)	0	12µM*	3%	-17%	13µM*	0%
COc1ccc(OCC(=O)Nc2ccccc2N2CCCCC2)cc1	3	1.6µM*	0%	-15%	1.6µM*	-8%
COc1ccc(CNC(=O)CCCN2C(=O)COc3ccc(C)cc32)cc1	.	?	-3%	4%	-19%	4%
CC(C)=CCN1CCN(Cc2cn(C(C)C)c3ccccc23)CC1CCO (centres undefined)	-4	18µM*	-15%	5%	23µM*	.
COc1cc(OC)c(NC(=O)COCc2cc(-c3cccs3)on2)cc1Cl	.	-15%	0%	5%	?	4%
COc1ccccc1Nc1nc(-c2ccc([N+](=O)[O-])cc2)nc2ccccc12	78	?	-10%	-4%	?	.

Screening data (PubChem BioAssay)
